Hit rate of the full screen: of about 5,500 compounds, about 2,000 (36%) were called active. About 18% were inconclusive and are not listed. No stated cut-off is given here; in the data, active means normalized growth mostly below about 0.91 (no sharp cut-off); inconclusive means no clear call, values can overlap the other calls; inactive means mostly above about 0.92. This is one part of the list.
Test: chemical genetic growth profiling, strain panel (AID 1159580);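 further: tested at 20 µM; growth read once vehicle control cultures reached saturation at 30 °C; 1 = growth at the plate median or of vehicle wells; lower values mean less growth of the strain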
Conditions: growth OD
[1] = S. cerevisiae deletion strains, locus YDL101C, strain DUN1, active compounds read low
[2] = S. cerevisiae deletion strains, locus YHR030C, strain SLT2, active compounds read low
[3] = S. cerevisiae deletion strains, locus YAL013W, strain DEP1, active compounds read low
[4] = S. cerevisiae deletion strains, locus YDR150W, strain NUM1, active compounds read low
[5] = S. cerevisiae deletion strains, locus YGR229C, strain SMI1, active compounds read low
[6] = S. cerevisiae deletion strains, locus YJR075W, strain HOC1, active compounds read low
[7] = S. cerevisiae deletion strains, locus YMR263W, strain SAP30, active compounds read low
[8] = S. cerevisiae deletion strains, locus YNL128W, strain TEP1, active compounds read low
[9] = S. cerevisiae deletion strains, locus YNL322C, strain KRE1, active compounds read low
[10] = S. cerevisiae deletion strains, locus YPL055C, strain LGE1, active compounds read low
[11] = S. cerevisiae deletion strains, locus YPL241C, strain CIN2, active compounds read low
[12] = S. cerevisiae deletion strains, locus YAL040C, strain CLN3, active compounds read low
[13] = S. cerevisiae deletion strains, locus YCL061C, strain MRC1 (second series), active compounds read low
[14] = S. cerevisiae deletion strains, locus YDR363W, strain ESC2, active compounds read low
[15] = S. cerevisiae deletion strains, locus YER002W, strain NOP16, active compounds read low
[16] = S. cerevisiae deletion strains, locus YMR307W, strain GAS1, active compounds read low
[17] = S. cerevisiae deletion strains, locus YNL197C, strain WHI3, active compounds read low
[18] = S. cerevisiae deletion strains, locus YNL224C, strain SQS1, active compounds read low
[19] = S. cerevisiae deletion strains, locus YOR083W, strain WHI5 (second series), active compounds read low

Measured: normalized growth

Cc1c(C(=O)NCCNc2ccc(C(F)(F)F)cc2[N+](=O)[O-])cnn1-c1ccc(F)cc1
inactive: S. cerevisiae deletion strains, locus YAR019C, strain CDC15, active compounds read low 0.981 | S. cerevisiae deletion strains, locus YBL105C, strain PKC1, active compounds read low 0.971 | S. cerevisiae deletion strains, locus YBR135W, strain CKS1, active compounds read low 0.974 | S. cerevisiae deletion strains, locus YBR136W, strain MEC1, active compounds read low 0.978 | S. cerevisiae deletion strains, locus YBR160W, strain CDC28, active compounds read low 0.979 | S. cerevisiae deletion strains, locus YDL017W, strain CDC7, active compounds read low 0.982 | S. cerevisiae deletion strains, locus YDL028C, strain MPS1, active compounds read low 0.989 | [1] 0.988 | S. cerevisiae deletion strains, locus YDL108W, strain KIN28, active compounds read low 0.982 | S. cerevisiae deletion strains, locus YDL132W, strain cdc53, active compounds read low 0.978 | S. cerevisiae deletion strains, locus YDL214C, strain PRR2, active compounds read low 0.958 | S. cerevisiae deletion strains, locus YDR052C, strain DBF4, active compounds read low 0.985 | S. cerevisiae deletion strains, locus YDR054C, strain cdc34, active compounds read low 0.956 | S. cerevisiae deletion strains, locus YDR226W, strain ADK1, active compounds read low 0.982 | S. cerevisiae deletion strains, locus YDR477W, strain SNF1, active compounds read low 0.968 | S. cerevisiae deletion strains, locus YER123W, strain YCK3, active compounds read low 0.966 | S. cerevisiae deletion strains, locus YER133W, strain GLC7, active compounds read low 0.982 | S. cerevisiae deletion strains, locus YFL009W, strain cdc4, active compounds read low 0.98 | S. cerevisiae deletion strains, locus YFL029C, strain CAK1, active compounds read low 0.977 | S. cerevisiae deletion strains, locus YFR003C, strain YPI1, active compounds read low 0.984 | S. cerevisiae deletion strains, locus YFR019W, strain FAB1, active compounds read low 0.973 | S. cerevisiae deletion strains, locus YFR028C, strain CDC14, active compounds read low 0.978 | S. cerevisiae deletion strains, locus YGR040W, strain KSS1, active compounds read low 0.958 | S. cerevisiae deletion strains, locus YGR052W, strain FMP48, active compounds read low 1.06 | S. cerevisiae deletion strains, locus YGR092W, strain DBF2, active compounds read low 0.935 | [2] 0.97 | S. cerevisiae deletion strains, locus YHR079C, strain IRE1, active compounds read low 0.954 | S. cerevisiae deletion strains, locus YHR082C, strain KSP1, active compounds read low 1.01 | S. cerevisiae deletion strains, locus YHR205W, strain SCH9, active compounds read low 0.962 | S. cerevisiae deletion strains, locus YIL147C, strain SLN1, active compounds read low 0.986 | S. cerevisiae deletion strains, locus YJL095W, strain BCK1, active compounds read low 0.978 | S. cerevisiae deletion strains, locus YJL128C, strain PBS2, active compounds read low 0.946 | S. cerevisiae deletion strains, locus YJL157C, strain FAR1, active compounds read low 0.943 | S. cerevisiae deletion strains, locus YJR016C, strain ILV3, active compounds read low 0.984 | S. cerevisiae deletion strains, locus YJR066W, strain TOR1 (second series), active compounds read low 0.933 | S. cerevisiae deletion strains, locus YJR066W, strain TOR1, active compounds read low 0.999 | S. cerevisiae deletion strains, locus YKL048C, strain ELM1, active compounds read low 0.949 | S. cerevisiae deletion strains, locus YKL067W, strain YNK1, active compounds read low 0.97 | S. cerevisiae deletion strains, locus YKL101W, strain HSL1, active compounds read low 0.947 | S. cerevisiae deletion strains, locus YKL193C, strain SDS22, active compounds read low 0.983 | S. cerevisiae deletion strains, locus YKL203C, strain TOR2, active compounds read low 1.01 | S. cerevisiae deletion strains, locus YLR113W, strain HOG1, active compounds read low 0.904 | S. cerevisiae deletion strains, locus YLR133W, strain CKI1, active compounds read low 0.941 | S. cerevisiae deletion strains, locus YLR403W, strain SFP1, active compounds read low 0.937 | S. cerevisiae deletion strains, locus YML070W, strain DAK1, active compounds read low 0.94 | S. cerevisiae deletion strains, locus YMR001C, strain CDC5, active compounds read low 0.985 | S. cerevisiae deletion strains, locus YMR205C, strain PFK2 (second series), active compounds read low 0.978 | S. cerevisiae deletion strains, locus YMR277W, strain FCP1, active compounds read low 0.991 | S. cerevisiae deletion strains, locus YNL006W, strain LST8, active compounds read low 1 | S. cerevisiae deletion strains, locus YNL020C, strain ARK1, active compounds read low 0.941 | S. cerevisiae deletion strains, locus YNL161W, strain CBK1, active compounds read low 0.975 | S. cerevisiae deletion strains, locus YNL183C, strain NPR1, active compounds read low 0.986 | S. cerevisiae deletion strains, locus YNL207W, strain RIO2, active compounds read low 0.973 | S. cerevisiae deletion strains, locus YNL222W, strain SSU72, active compounds read low 0.974 | S. cerevisiae deletion strains, locus YNL307C, strain MCK1 (second series), active compounds read low 0.939 | S. cerevisiae deletion strains, locus YOL078W, strain AVO1, active compounds read low 0.986 | S. cerevisiae deletion strains, locus YOL136C, strain PFK27, active compounds read low 0.938 | S. cerevisiae deletion strains, locus YOR061W, strain CKA2, active compounds read low 0.99 | S. cerevisiae deletion strains, locus YOR119C, strain RIO1, active compounds read low 1.01 | S. cerevisiae deletion strains, locus YOR231W, strain MKK1, active compounds read low 0.912 | S. cerevisiae deletion strains, locus YOR329C, strain SCD5, active compounds read low 0.984 | S. cerevisiae deletion strains, locus YPL031C, strain PHO85, active compounds read low 0.96 | S. cerevisiae deletion strains, locus YPL153C, strain RAD53, active compounds read low 0.954 | S. cerevisiae deletion strains, locus YPL204W, strain HRR25, active compounds read low 0.943 | S. cerevisiae deletion strains, locus YPL209C, strain IPL1, active compounds read low 0.979 | S. cerevisiae deletion strains, locus YPL256C, strain CLN2, active compounds read low 0.908 | S. cerevisiae deletion strains, locus YPR025C, strain CCL1, active compounds read low 0.979 | S. cerevisiae deletion strains, locus YPR106W, strain ISR1, active compounds read low 0.965 | S. cerevisiae deletion strains, locus YPR111W, strain DBF20, active compounds read low 0.962 | S. cerevisiae deletion strains, strain NNK1, active compounds read low 0.971 | S. cerevisiae deletion strains, strain TSCII, active compounds read low 0.982

Cc1cc(C)c(C(=O)NCCNc2ccc(C(F)(F)F)cc2[N+](=O)[O-])c(C)c1
active: S. cerevisiae deletion strains, locus YEL061C, strain CIN8, active compounds read low 0.862 | [2] 0.259 | S. cerevisiae deletion strains, locus YHR087W, strain rtc3, active compounds read low 0.89 | S. cerevisiae deletion strains, locus YKL190W, strain CNB1, active compounds read low 0.794 | S. cerevisiae deletion strains, locus YLR039C, strain RIC1, active compounds read low 0.473 | S. cerevisiae deletion strains, locus YLR085C, strain ARP6, active compounds read low 0.331 | S. cerevisiae deletion strains, locus YLR262C, strain YPT6, active compounds read low 0.58 | S. cerevisiae deletion strains, locus YML094W, strain GIM5, active compounds read low 0.817 | S. cerevisiae deletion strains, locus YNL298W, strain CLA4 (second series), active compounds read low 0.785 | S. cerevisiae deletion strains, locus YNR030W, strain Alg12, active compounds read low 0.652 | [10] 0.687 | [11] 0.846 | S. cerevisiae deletion strains, locus YPR135W, strain CTF4, active compounds read low 0.55
inactive: [3] 0.97 | S. cerevisiae deletion strains, locus YBR229C, strain ROT2, active compounds read low 0.951 | S. cerevisiae deletion strains, locus YCL061C, strain MRC1, active compounds read low 0.966 | [1] 0.98 | S. cerevisiae deletion strains, locus YDL134C, strain PPH21, active compounds read low 0.971 | [4] 0.9 | S. cerevisiae deletion strains, locus YGR078C, strain PAC10, active compounds read low 0.953 | [5] 1 | S. cerevisiae deletion strains, locus YJL187C, strain SWE1, active compounds read low 0.978 | S. cerevisiae deletion strains, locus YJR043C, strain POL32, active compounds read low 0.968 | [6] 0.895 | S. cerevisiae deletion strains, locus YLR058C, strain SHM2 (second series), active compounds read low 0.996 | S. cerevisiae deletion strains, locus YMR219W, strain ESC1, active compounds read low 0.98 | [7] 0.96 | [8] 0.957 | S. cerevisiae deletion strains, locus YNL153C, strain GIM3, active compounds read low 0.964 | [9] 0.986 | S. cerevisiae strains, strain wild type, active compounds read low 0.916

CCOC(=O)c1ncn2c1[C@@H]1CCCN1C(=O)c1cc(OC)ccc1-2
inactive: [12] 0.938 | [13] 1.01 | [14] 1 | [15] 1.01 | [5] 1.05 | [16] 0.981 | S. cerevisiae deletion strains, locus YNL175C, strain NOP13, active compounds read low 1.04 | [17] 1.03 | [18] 1.01 | [9] 1.02 | [19] 1.04 | [10] 1.05 | [11] 1.01

CCCN(CCC)[C@H]1CCc2c(F)ccc(O)c2C1
active: [8] 0.428
inactive: [13] 1 | [14] 1.01 | [15] 0.998 | [5] 1.02 | [6] 1.01 | [16] 0.993 | [17] 0.979 | [18] 0.995 | [19] 1.01 | [11] 1

CCCN(CCC)[C@@H]1CCc2c(F)ccc(O)c2C1
inactive: [3] 1.01 | [12] 1.01 | [13] 1.01 | [4] 0.983 | [14] 1.01 | [15] 1 | [6] 1.02 | [7] 1.01 | [16] 1 | [17] 0.992 | [18] 0.999 | [19] 1.01 | [10] 1.01 | [11] 1
